Measurements from the supplement of paper PMC6897291.

Experiments:
[1] = system: U-2932; experiment: growth inhibition by drug alone (1 - RLU/untreated control) (fraction); higher = stronger inhibition; conditions: 177Lu-lilotomab satetraxetan 0 ug/ml
Summary of the method: (§1)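 Compound doses on the pre-printed Selleck Cambridge Cancer Compound library plates were 10/100 nM for RIVA cells and 10/1,000 nM for U-2932 cells, seeded at 3,000 cells/well. Before seeding, cells were washed after 18 h with or without a radiolabelled anti-CD37 antibody conjugate (~600 MBq/mg; 0.5 µg/ml RIVA, 1 µg/ml U-2932). Growth inhibition was derived from RealTime-Glo luminescence relative to untreated no-drug control wells. Readings were taken daily starting on day 3, each after 1 h at 37°C, and each well's RLU was divided by the mean of 48 such wells per plate and subtracted from 1.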

[2] = system: RIVA; experiment: as above; conditions: 177Lu-lilotomab satetraxetan 0 ug/ml
Summary of the method: as §1

[3] = system: U-2932; experiment: growth inhibition by drug plus 177Lu-lilotomab satetraxetan (1 - RLU/untreated control) (fraction); higher = stronger inhibition; conditions: 177Lu-lilotomab satetraxetan 1 ug/ml
Summary of the method: as §1

[4] = system: RIVA; experiment: as above; conditions: 177Lu-lilotomab satetraxetan 0.5 ug/ml
Summary of the method: as §1

| SMILES | growth inhibition by drug alone ([1]; 10 nM, time (day): 3) | growth inhibition by drug alone ([1]; 10 nM, time (day): 4) | growth inhibition by drug alone ([1]; 10 nM, time (day): 5) | growth inhibition by drug alone ([1]; 10 nM, time (day): 6) | growth inhibition by drug alone ([1]; 1000 nM, time (day): 3) | growth inhibition by drug alone ([1]; 1000 nM, time (day): 4) | growth inhibition by drug alone ([1]; 1000 nM, time (day): 5) | growth inhibition by drug alone ([1]; 1000 nM, time (day): 6) | growth inhibition by drug alone ([2]; 10 nM, time (day): 3) | growth inhibition by drug alone ([2]; 10 nM, time (day): 4) | growth inhibition by drug alone ([2]; 10 nM, time (day): 5) | growth inhibition by drug alone ([2]; 10 nM, time (day): 6) | growth inhibition by drug alone ([2]; 100 nM, time (day): 3) | growth inhibition by drug alone ([2]; 100 nM, time (day): 4) | growth inhibition by drug alone ([2]; 100 nM, time (day): 5) | growth inhibition by drug alone ([2]; 100 nM, time (day): 6) | growth inhibition by drug plus 177Lu-lilotomab satetraxetan ([3]; 10 nM, time (day): 3) | growth inhibition by drug plus 177Lu-lilotomab satetraxetan ([3]; 10 nM, time (day): 4) | growth inhibition by drug plus 177Lu-lilotomab satetraxetan ([3]; 10 nM, time (day): 5) | growth inhibition by drug plus 177Lu-lilotomab satetraxetan ([3]; 10 nM, time (day): 6) | growth inhibition by drug plus 177Lu-lilotomab satetraxetan ([3]; 1000 nM, time (day): 3) | growth inhibition by drug plus 177Lu-lilotomab satetraxetan ([3]; 1000 nM, time (day): 4) | growth inhibition by drug plus 177Lu-lilotomab satetraxetan ([3]; 1000 nM, time (day): 5) | growth inhibition by drug plus 177Lu-lilotomab satetraxetan ([3]; 1000 nM, time (day): 6) | growth inhibition by drug plus 177Lu-lilotomab satetraxetan ([4]; 10 nM, time (day): 3) | growth inhibition by drug plus 177Lu-lilotomab satetraxetan ([4]; 10 nM, time (day): 4) | growth inhibition by drug plus 177Lu-lilotomab satetraxetan ([4]; 10 nM, time (day): 5) | growth inhibition by drug plus 177Lu-lilotomab satetraxetan ([4]; 10 nM, time (day): 6) | growth inhibition by drug plus 177Lu-lilotomab satetraxetan ([4]; 100 nM, time (day): 3) | growth inhibition by drug plus 177Lu-lilotomab satetraxetan ([4]; 100 nM, time (day): 4) | growth inhibition by drug plus 177Lu-lilotomab satetraxetan ([4]; 100 nM, time (day): 5) | growth inhibition by drug plus 177Lu-lilotomab satetraxetan ([4]; 100 nM, time (day): 6) |
| --- | --- | --- | --- | --- | --- | --- | --- | --- | --- | --- | --- | --- | --- | --- | --- | --- | --- | --- | --- | --- | --- | --- | --- | --- | --- | --- | --- | --- | --- | --- | --- | --- |
| CN(N=O)C(=O)N[C@@H](C=O)[C@@H](O)[C@H](O)[C@H](O)CO [Streptozotocin (Zanosar)] | -0.0672 | -0.049 | -0.0365 | 0.111 | -0.124 | -0.0755 | -0.109 | -0.156 | -0.263 | -0.268 | -0.296 | -0.472 | -0.291 | -0.295 | -0.308 | -0.376 | -0.0646 | -0.0512 | -0.0238 | 0.118 | -0.0995 | -0.0176 | -0.0119 | 0.0347 | – | – | – | – | – | – | – | – |
| COc1ccc2c(c1)CCC1C2CCC2(C)C(NCCCCCCN3C(=O)C=CC3=O)CCC12 (centres undefined) | 0.079 | 0.0406 | 0.0171 | -0.0318 | -0.0546 | 0.0273 | -0.0312 | -0.361 | -0.042 | -0.062 | -0.0736 | -0.13 | -0.374 | -0.291 | -0.321 | -0.444 | 0.00613 | 0.0631 | 0.103 | 0.161 | -0.0126 | 0.0436 | 0.0468 | 0.107 | 0.506 | 0.561 | 0.586 | 0.598 | 0.502 | 0.567 | 0.571 | 0.58 |
| CN(Cc1cnc2nc(N)nc(N)c2n1)c1ccc(C(=O)N[C@@H](CCC(=O)O)C(=O)O)cc1 [Abitrexate (Methotrexate)] | -0.0461 | -0.0435 | -0.0522 | -0.0907 | 0.866 | 0.93 | 0.956 | 0.968 | -0.206 | -0.255 | -0.282 | -0.39 | -0.038 | -0.184 | -0.173 | -0.287 | -0.123 | -0.083 | -0.0233 | 0.0372 | 0.851 | 0.924 | 0.957 | 0.972 | – | – | – | – | – | – | – | – |
| S=C(NCc1ccc2c(c1)OCO2)N1CCN(c2ncnc3c2oc2ccccc23)CC1 [Amuvatinib (MP-470)] | 0.138 | 0.0926 | -0.0674 | -0.0914 | 0.459 | 0.471 | 0.474 | 0.434 | 0.0683 | 0.0587 | 0.0228 | -0.162 | 0.05 | 0.0617 | 0.0713 | 0.0541 | 0.0425 | 0.101 | 0.162 | 0.177 | 0.465 | 0.477 | 0.498 | 0.561 | 0.627 | 0.668 | 0.684 | 0.68 | 0.641 | 0.642 | 0.661 | 0.677 |
| COc1ccc(COc2cc3oc(=O)c4cc(C(C)O)ccc4c3cc2OC)cc1 (centres undefined) [Palomid 529] | 0.0334 | 0.0194 | -0.0368 | -0.114 | -0.0247 | 0.00321 | -0.0394 | -0.242 | 0.0296 | 0.0604 | -0.0136 | -0.281 | -0.0737 | -0.0625 | -0.0557 | -0.118 | -0.0294 | 0.00126 | 0.0363 | 0.0704 | -0.0939 | 0.0227 | 0.013 | 0.0753 | – | – | – | – | – | – | – | – |
| Cc1ccc([N+](=O)[O-])cc1S(=O)(=O)N(C)/N=C/c1cnc2ccc(Br)cn12 | 0.343 | 0.311 | 0.248 | 0.226 | 0.963 | 0.969 | 0.976 | 0.979 | 0.193 | 0.193 | 0.103 | -0.15 | 0.507 | 0.599 | 0.585 | 0.539 | 0.346 | 0.371 | 0.418 | 0.47 | 0.969 | 0.975 | 0.981 | 0.985 | – | – | – | – | – | – | – | – |
| COC(=O)Nc1ccc(-c2nc(N3CCOCC3)c3cnn(C4CCN(C(=O)OC)CC4)c3n2)cc1 | 0.122 | 0.107 | 0.0346 | -0.00417 | 0.454 | 0.381 | 0.375 | 0.388 | 0.0376 | 0.1 | 0.0593 | -0.105 | 0.0485 | 0.0181 | 0.033 | 0.00434 | 0.113 | 0.147 | 0.233 | 0.252 | 0.395 | 0.315 | 0.348 | 0.433 | 0.624 | 0.663 | 0.677 | 0.664 | 0.468 | 0.537 | 0.55 | 0.563 |
| CN(C)CCCN=c1c2ccccc2n(C)c2[nH]c(=O)n(C)c(=O)c12 | 0.111 | 0.0704 | -0.00376 | -0.0149 | 0.0731 | 0.0794 | 0.011 | 0.0933 | 0.0709 | 0.0541 | 0.026 | -0.0499 | -0.0848 | -0.0419 | -0.079 | -0.137 | 0.0369 | 0.0857 | 0.138 | 0.24 | 0.0936 | 0.125 | 0.147 | 0.272 | 0.529 | 0.576 | 0.589 | 0.604 | 0.563 | 0.592 | 0.601 | 0.604 |
